The record followed here is PubChem BioAssay (NCI).

SMILES strings stand for the structures. This is part of a sample that, as a whole, favours compounds with a hit. Of some 79,000 tested, about 15% had one in any assay. The source made the active and inactive calls. Cut-off read from the data, not from the text of the source: active = growth inhibition above about 70%; inactive = the rest.

A short description of this experiment: NCI Yeast Anticancer Drug Screen. Data for the cln2 rad14 strain (AID 165).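 Note: 0% = growth equal to vehicle treated cultures.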 The conditions noted are these: S. cerevisiae cln2 rad14 strain, at 50.0 µM (retest, dose inferred, filed as 5.0), hits give high values. The essentials: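 Growth inhibition, relative to vehicle-treated controls, is the read-out. The test organism is a yeast strain with defined genetic alterations, cln2 rad14.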
As for `C/C(=N\NC(=S)SCc1ccccc1)c1ccccn1`, the growth inhibition was 95% (active).

Take `CN(C)c1ccc(Sc2ccc3nc(N)nc(N)c3c2)cc1`: the growth inhibition is 6% (inactive). `COc1ccc(C2c3cc4c(cc3OC(C)(O)C2C)OCO4)c(OC)c1` (stereo not given): the growth inhibition was 51% (inactive).

On to `COc1cc(C2SCC(=O)N2c2ccc(-c3ccc(-n4c(-c5ccccc5)nc5ccccc5c4=O)cc3)cc2)cc(OC)c1OC` (stereo not given), for which the growth inhibition is 13% (inactive). Consider `COc1ccc(Br)c(C(=O)Sc2nnnn2-c2cccc(Cl)c2)c1`, for which the growth inhibition was 83% (active).

Turning to `O=C(NNc1ccnc2cc(Cl)ccc12)/C(=C\c1ccccc1Cl)NC(=O)c1ccccc1`, the growth inhibition is 22% (inactive).

As to `CSC(=S)Nc1cccc(C)n1`, the growth inhibition is 65% (inactive). For `O=C(/C=C\c1ccc(Cl)cc1Cl)c1cccs1`, the growth inhibition was 27% (inactive). Regarding `COc1ccc(-c2cn(-c3ccc(I)cc3)c3ncnc(N)c23)cc1`, the growth inhibition is 65% (inactive).

Turning to `CN(C)c1ccc(C(C#N)=C(C#N)C#N)cc1`, the growth inhibition was 6% (inactive). With `CC1(C)[C@@H]2CC[C@]1(C)[C@H](OC(=O)CSC#N)C2` the figure was 91% (active); with `NNC(=O)CCc1ccc2ccc3ccccc3c2c1`, -15% (inactive). As for `COc1ccc(/C(C)=N/OC(=O)c2c(-c3ccccc3Cl)noc2C)cc1CN1CCOCC1`, the growth inhibition is 97% (active). The value for `S=C(Nc1ccc(Cl)cc1)SC1CCCCC1` was 31% (inactive). With `Nc1nc(-c2cccnc2)cc(-c2cc(-c3cccnc3)nc(N)n2)n1` the figure was 86% (active). As for `COC1=CC(=O)C2C(C1=O)C(c1ccc(Cl)cc1)[C@@H]2C` (stereo not given in full), the growth inhibition is 98% (active). With `c1ccc(-c2nc3cccnc3s2)cc1` the figure was -19% (inactive); with `O=[N+]([O-])c1cc(CCl)ccc1CCl`, 97% (active); with `COc1ccc(/C=C2\SC(=S)N(/C=C/c3nc4ccccc4[nH]c3=O)C2=O)cc1OC`, 26% (inactive). The value for `CCCN(CCC)CC(O)c1cc(-c2ccc(Cl)cc2)nc2c(C)c(Cl)ccc12` (stereo not given) was 93% (active); that for `O=C(Nc1ccccc1)OCCc1ccc(Cl)c(Cl)c1` was 85% (active). With `CC(O)C(O)C(O)C(/C=N\Nc1ccccc1)=N/Nc1ccccc1` (stereo not given) the figure was 49% (inactive). For the molecule `Cc1cc(I)ccc1N`, the growth inhibition is 93% (active). The value for `FC(F)(F)c1cc(NC(=S)N2c3ccccc3-n3cccc3C2c2cccnc2)cc(C(F)(F)F)c1` (stereo not given) was 21% (inactive); that for `CC(C)(CN1CCCCC1)C(=O)CC(SCCS(=O)(=O)O)c1ccc(Br)cc1` (stereo not given) was 26% (inactive); that for `C[Si](C)(C)CNC(=O)OCc1ccccc1` was 20% (inactive).

In the case of `CC(C(=O)N1C(=O)N(C(=O)[C@H](C)C(O)c2ccccc2)[C@H](c2ccccc2)[C@H]1c1ccccc1)[C@@H](O)c1ccccc1` (stereo not given in full), the growth inhibition is 59% (inactive).

As to `Oc1cccc2c(Cl)ccnc12`, the growth inhibition was 99% (active).

As to `O=C1C=CC(=C(c2ccccc2)c2ccccc2)c2ccccc21`, the growth inhibition is 86% (active).

With `S=C(S)NN1CCOCC1`, the growth inhibition is 22% (inactive).
